According to the antibiotic and cytotoxicity screens of Wong et al. (2023):
Screen size: about 39,000 compounds; about 3,300 (8.5%) were called active. For the sample, actives were picked, then their nearest neighbours and some compounds at random.

The molecules below were run on HepG2 (assay: cytotoxicity call (relative viability < 0.9)). Settings: 10 µM.

For `COc1cc2c(cc1OC)[C@@]13ON=C(c4ccc(OCCOC(=O)NCCCCCC(=O)NO)cc4)[C@@H]1CCN3CC2`, which cytotoxicity call is on record?
The cytotoxicity call was “inactive”.

`C[C@@H]1CCCCO[C@H](CN(C)S(=O)(=O)c2cccs2)[C@H](C)CN([C@@H](C)CO)C(=O)c2cc(NC(=O)CCC(F)(F)F)ccc2O1` was tested. Which cytotoxicity call did it give?
The cytotoxicity call was “inactive”.

`O=c1cc(-c2ccccc2)oc2ccc(O)cc12` was tested. Which cytotoxicity call did it give?
Its cytotoxicity call is “inactive”.

Which cytotoxicity call does the source give for `C[C@@H]1CN([C@H](C)CO)C(=O)c2c(c3ccccc3n2C)-c2ccccc2CO[C@H]1CN(C)C(=O)c1cc(Cl)cc(Cl)c1` here?
The cytotoxicity call was “inactive”.

How did the cytotoxicity call turn out when `COc1cc2c(cc1OC)CN(CCc1ccc(-n3nnc(-c4cc(OC)c(OC)cc4NC(=O)c4cc(=O)c5ccccc5o4)n3)cc1)CC2` was run?
Its cytotoxicity call is “inactive”.

With `COc1cc2c(NC3CCN(C(C)C)CC3)nc(N3CCC(F)(F)CC3)nc2cc1OCCCN1CCCC1` as the molecule, how does the cytotoxicity call read?
The cytotoxicity call was “active”.

Which cytotoxicity call does the source give for `CCCNC(=O)Cn1c(=O)n(C)c2ccccc21` here?
Its cytotoxicity call is “inactive”.

How did the cytotoxicity call turn out when `C[C@H](CO)N1C[C@H](C)[C@H](CN(C)C(=O)CN2CCOCC2)Oc2ncc(/C=C/c3ccccc3)cc2C1=O` was run?
The cytotoxicity call was “inactive”.

With `C[C@@H]1CN([C@H](C)CO)C(=O)c2cccc(NC(=O)Nc3ccc(C(F)(F)F)cc3)c2O[C@@H]1CN(C)S(C)(=O)=O` as the molecule, how does the cytotoxicity call read?
The cytotoxicity call was “inactive”.

For `COc1ccc(CN(C)C[C@@H]2OCCCC[C@H](C)Oc3ccc(NC(=O)NC4CCCCC4)cc3C(=O)N([C@H](C)CO)C[C@@H]2C)cc1`, which cytotoxicity call is on record?
Its cytotoxicity call is “inactive”.

For `COc1ccc(S(=O)(=O)Nc2ccc3c(c2)CC(=O)N([C@H](C)CO)C[C@H](C)[C@H](CN(C)Cc2ccc(Cl)c(Cl)c2)O3)cc1`, which cytotoxicity call is on record?
Its cytotoxicity call is “active”.

With `C[C@H](CO)N1C[C@H](C)[C@@H](CN(C)C(=O)CCC(F)(F)F)OCCCC[C@H](C)Oc2ccc(NC(=O)CCC(F)(F)F)cc2C1=O` as the molecule, how does the cytotoxicity call read?
The cytotoxicity call was “inactive”.

How did the cytotoxicity call turn out when `C[C@@H]1CCCCO[C@@H](CN(C)Cc2ccc(C(F)(F)F)cc2)[C@H](C)CN([C@H](C)CO)C(=O)c2cc(NC(=O)Cc3ccccc3)ccc2O1` was run?
The cytotoxicity call was “inactive”.

How did the cytotoxicity call turn out when `Cn1c(=O)c(=O)n(C)c2cc(S(=O)(=O)N3CCOCC3)ccc21` was run?
Its cytotoxicity call is “inactive”.

For `C[C@@H]1CN([C@@H](C)CO)C(=O)c2cc(NC(=O)C3CC3)ccc2O[C@@H]1CN(C)Cc1ccc(C(=O)O)cc1`, which cytotoxicity call is on record?
Its cytotoxicity call is “inactive”.

With `C[C@@H]1CN([C@H](C)CO)C(=O)c2cc(NC(=O)C3CCCCC3)ccc2O[C@@H](C)CCCCO[C@H]1CN(C)C(=O)Cc1ccccc1` as the molecule, how does the cytotoxicity call read?
The cytotoxicity call was “inactive”.

For `C[C@H](CO)N1C[C@H](C)[C@H](CN(C)Cc2ccc(C(=O)Nc3ccccc3N)cc2)Oc2ccc(NC(=O)Nc3ccc(C(F)(F)F)cc3)cc2C1=O`, which cytotoxicity call is on record?
Its cytotoxicity call is “active”.

Which cytotoxicity call does the source give for `Cc1ccc(S(=O)(=O)Nc2ccc3c(c2)C(=O)N([C@H](C)CO)C[C@H](C)[C@@H](CN(C)Cc2ccc(Cl)c(Cl)c2)OCCCC[C@@H](C)O3)cc1` here?
Its cytotoxicity call is “inactive”.

Which cytotoxicity call does the source give for `CN1CCN(C(=O)C[C@H]2CC[C@H](NC(=O)Cc3ccccn3)[C@@H](CO)O2)CC1` here?
Its cytotoxicity call is “inactive”.

With `COc1ccc(S(=O)(=O)N(C)C[C@@H]2OCCCC[C@H](C)Oc3ccc(NC(=O)C4CCCCC4)cc3C(=O)N([C@H](C)CO)C[C@H]2C)cc1` as the molecule, how does the cytotoxicity call read?
The cytotoxicity call was “inactive”.

With `Cc1noc(C)c1NC(=O)Nc1ccc2c(c1)CC(=O)N([C@@H](C)CO)C[C@H](C)[C@@H](CN(C)S(=O)(=O)c1cccs1)O2` as the molecule, how does the cytotoxicity call read?
Its cytotoxicity call is “inactive”.

Which cytotoxicity call does the source give for `CCCN(C)C[C@@H]1OCCCC[C@@H](C)Oc2ccc(NC(=O)Nc3ccc(F)cc3)cc2C(=O)N([C@H](C)CO)C[C@H]1C` here?
Its cytotoxicity call is “inactive”.

`C[C@H](NC(=O)C[C@@H]1C[C@@H]2c3cc(NC(=O)Nc4ccc(C(F)(F)F)cc4)ccc3O[C@@H]2[C@H](CO)O1)c1ccccc1` was tested. Which cytotoxicity call did it give?
The cytotoxicity call was “inactive”.

`CC(C)(O/N=C(\C(=O)N[C@@H]1C(=O)N2C(C(=O)O)=C(C[N+]3(CCNC(=O)c4ccc(O)c(O)c4Cl)CCCC3)CS[C@H]12)c1csc(N)n1)C(=O)O` was tested. Which cytotoxicity call did it give?
The cytotoxicity call was “inactive”.

How did the cytotoxicity call turn out when `CN(C)CCc1cc(Br)c(OCCCNC(=O)/C=C/c2cc(Br)c(OCCN3CCCC3)c(Br)c2)c(Br)c1` was run?
The cytotoxicity call was “active”.

How did the cytotoxicity call turn out when `Cc1ccc(S(=O)(=O)Nc2cccc3c2O[C@H](CN(C)C(=O)Nc2ccc(C(F)(F)F)cc2)[C@@H](C)CN([C@@H](C)CO)C3=O)cc1` was run?
Its cytotoxicity call is “inactive”.

Which cytotoxicity call does the source give for `O=c1cc(-c2ccccc2)oc2ccccc12` here?
The cytotoxicity call was “inactive”.

`Cc1ccc(S(=O)(=O)N(C)C[C@H]2OCCCC[C@@H](C)Oc3ccc(NC(=O)Nc4ccc(F)cc4)cc3C(=O)N([C@H](C)CO)C[C@H]2C)cc1` was tested. Which cytotoxicity call did it give?
The cytotoxicity call was “inactive”.

With `C[C@@H]1CN([C@H](C)CO)C(=O)c2cc(NS(=O)(=O)c3ccc(Cl)cc3)ccc2O[C@@H](C)CCCCO[C@@H]1CN(C)C(=O)Cc1ccccc1` as the molecule, how does the cytotoxicity call read?
The cytotoxicity call was “active”.

Which cytotoxicity call does the source give for `O=c1[nH]nc2ccccn12` here?
Its cytotoxicity call is “inactive”.

For `C[C@@H]1CCCCO[C@H](CN(C)S(=O)(=O)c2cccs2)[C@@H](C)CN([C@@H](C)CO)C(=O)c2cc(NS(=O)(=O)c3cn(C)cn3)ccc2O1`, which cytotoxicity call is on record?
Its cytotoxicity call is “inactive”.

`CCCN(C)C[C@@H]1OCCCC[C@@H](C)Oc2ccc(NC(=O)Nc3ccc(C(F)(F)F)cc3)cc2C(=O)N([C@H](C)CO)C[C@@H]1C` was tested. Which cytotoxicity call did it give?
Its cytotoxicity call is “active”.

For `C[C@@H]1CN([C@H](C)CO)C(=O)c2cccc(NS(=O)(=O)c3ccc(F)cc3)c2O[C@H]1CN(C)C(=O)Nc1ccc(C(F)(F)F)cc1`, which cytotoxicity call is on record?
The cytotoxicity call was “inactive”.

Which cytotoxicity call does the source give for `COc1ccc(NC(=O)N2C[C@@H](O)COC[C@@H]3O[C@H](CC(=O)NCc4ccccc4OC)CC[C@H]32)cc1` here?
The cytotoxicity call was “inactive”.

Which cytotoxicity call does the source give for `C[C@H](CO)N1C[C@H](C)[C@H](CN(C)Cc2ccc(Oc3ccccc3)cc2)Oc2c(NC(=O)C3CCCCC3)cccc2C1=O` here?
Its cytotoxicity call is “inactive”.

`CO[C@H]1CN(C)C(=O)c2ccc(NC(=O)C3CCOCC3)cc2OC[C@@H](C)N(Cc2cccnc2)C[C@H]1C` was tested. Which cytotoxicity call did it give?
Its cytotoxicity call is “inactive”.
